Drawing on PubChem BioAssay (NCI), this text covers growth for nine molecules.

Holding throughout (assay): NCI-60 one-dose screen, 48 h (100 = growth as untreated, 0 = no growth, -100 = all killed)
Common to all, as to settings: 10 µM unless noted

The test system of experiment [1] is SR leukemia.
Experiment [2] deals with RPMI-8226 leukemia.
The subject of experiment [3] is OVCAR-8 ovarian.
The test system of experiment [4] is OVCAR-5 ovarian.
Experiment [5] relates to OVCAR-4 ovarian.
In experiment [6] the test system is SK-OV-3 ovarian.
Experiment [7] has as its system IGROV1 ovarian.
Experiment [8] has as its system OVCAR-3 ovarian.
The subject of experiment [9] is HS 578T breast.
Experiment [10] concerns NCI/ADR-RES ovarian.
The test system of experiment [11] is T-47D breast.
The test system of experiment [12] is BT-549 breast.
The subject of experiment [13] is MDA-MB-435 melanoma.
Experiment [14] concerns MCF7 breast.
Experiment [15] deals with HCT-116 colon.
For experiment [16], the system named is HCC-2998 colon.
The subject of experiment [17] is KM12 colon.
Experiment [18] concerns SW-620 colon.

Molecules are shown by their SMILES. Compounds without any hit were thinned out: in the full panel of roughly 83,000, 20% have a hit.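 A percent growth of 40 corresponds to 60% growth inhibition; 0 means no net growth; -100 means all cells died. Active threshold: below 10.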 A number with no mark means an inactive call. Calls of active or inactive are those of the source.

In the case of `CCCCCc1ccc(S(=O)(=O)Nc2cccc(-c3csc(NC(=O)CN4CCN(CCO)CC4)n3)c2)cc1`, the growth in experiment [1] is 5.04% (active); in experiment [2] it was 20.2%; in experiment [3], 91.4%; in experiment [4], 101%; in experiment [5], 79.2%; in [6], 89.5%. Further, the growth was 85.5% in [7]; 93.2% in experiment [8]; 69.4% in experiment [9]; 99% in experiment [10]; 64.5% in experiment [11]; 99.9% in experiment [12]. Besides, the growth in experiment [13] was 44.3%; in experiment [14], 35.8%; in experiment [15] it was 45%; in experiment [16] it was 26.9%; in experiment [17], 54%.

With `C=C(C)[C@@H]1CC[C@]2(C(=O)NCCCCCN(CCC#N)CCC#N)CC[C@]3(C)[C@H](CC[C@@H]4[C@@]5(C)CCC(=O)C(C)(C)[C@@H]5CC[C@]43C)[C@@H]12`, the growth in experiment [1] was 80.4%; in experiment [2] it was 79.7%; in [3] it was 106%; in experiment [4], 96.2%; in [5], 86%; in experiment [6] it was 118%. Also, the growth in experiment [7] was 97.6%; in experiment [8], 111%; in experiment [9] it was 103%; in experiment [10], 108%; in experiment [11] it was 106%; in experiment [12], 92.9%. Besides, the growth in experiment [13] is 99.7%; in experiment [14] it was 86.2%; in experiment [15], 95.5%; in [16], 110%; in experiment [17], 101%.

`CCOc1ccc(NC2=C(Cl)C(=O)c3nc(C)ccc3C2=O)cc1`: the growth in experiment [1] was -27.4% (active); in experiment [2], -19.3% (active); in experiment [3] it was 1.03% (active); in experiment [4], 54.8%; in experiment [5], -97.5% (active); in experiment [6], 79.8%. Besides, the growth in [7] was -82.4% (active); in experiment [8], -97.2% (active); in experiment [9] it was 49%; in [10] it was -15.6% (active); in experiment [11], -43.8% (active); in experiment [12] it was 46.5%. The growth is -83.7% (active) in experiment [13]; -55.3% (active) in [18]; -83.6% (active) in experiment [15]; -55.7% (active) in experiment [16]; 57.4% in experiment [17].

Turning to `N/C(=N\C(N)=N\c1nc2ccccc2s1)c1ccncc1Cl`, the growth in experiment [1] was 39.4%; in [2], 11.6%; in [3] it was 49%; in experiment [4], 61.1%; in experiment [5] it was 104%; in experiment [6], 41.8%. The growth is 34.2% in experiment [7]; 19.8% in experiment [8]; 35.7% in [9]; 25.2% in experiment [10]; 55.4% in experiment [11]; 43.8% in experiment [12]. In addition, the growth is 6.13% (active) in experiment [13]; 75.6% in [14]; 23.3% in experiment [15]; 76.6% in experiment [16]; 24.1% in [17].

In the case of `Cc1ccc(-n2cc(/C=C/C(=O)c3ccc(O)cc3)c(-c3ccc(S(C)(=O)=O)cc3)n2)cc1`, the growth in [1] was 55.1%; in [2], 47.9%; in [3], 87.5%; in experiment [4], 95.7%; in experiment [5], 98.7%; in experiment [6] it was 94.9%. The growth in experiment [7] is 47.7%; in [8], 22.7%; in experiment [9], 96.2%; in experiment [10], 33.6%; in [11] it was 73.5%; in experiment [12] it was 70.9%. In addition, the growth in [13] was 1.81% (active); in [18], 34%; in experiment [15], 26.6%; in experiment [16] it was 104%; in [17] it was 38.3%.

Take `CC1(C)[C@@H](O)CC[C@]2(C)[C@H]3CC[C@@H]4[C@H]5[C@H](C(=O)/C=C\c6ccncc6)CC[C@]5(O)CC[C@@]4(C)[C@]3(C)CC[C@@H]12`: the growth was 4.32% (active) in [1]; 12.1% in experiment [2]; 40.3% in experiment [3]; 47.5% in [4]; 38.5% in [5]; 113% in [6]. The growth in [7] is 37.3%; in [8], 34.6%; in experiment [9], 39.3%; in [10], 25.5%; in experiment [11] it was 68.7%; in experiment [12], 68.2%. For the same molecule, the growth in experiment [13] is 14.9%; in [18] it was 26.5%; in experiment [15], 14.9%; in experiment [16], 77.9%; in experiment [17], 39.2%.

With `O=S(=O)(NCCNc1nccc(-n2cnc3ccccc32)n1)c1ccc(C(F)(F)F)cc1`, the growth in experiment [1] is 35.5%; in experiment [2], 44.9%; in experiment [3] it was 63.5%; in experiment [4] it was 86.2%; in experiment [5], 28.4%; in [6], 62.2%. For the same molecule, the growth in experiment [7] is 66.4%; in experiment [8] it was 72.9%; in experiment [9], 42.9%; in experiment [10] it was 55.9%; in experiment [11], 22.3%; in experiment [12] it was 53.1%. In addition, the growth in experiment [13] was 64.4%; in [18], 83.5%; in experiment [15] it was 40.1%; in experiment [16], 80.5%; in experiment [17], 58.7%.

`Nc1nc(N)c2c(n1)NC(c1ccc(C(F)(F)F)cc1)CC(c1ccc(Nc3nc(NCCO)nc(N4CCOCC4)n3)cc1)=N2` (stereo not drawn): the growth in experiment [1] is 5.13% (active); in [2], 28.9%; in [3], 60.2%; in experiment [4], 97.6%; in experiment [5] it was 79.5%; in experiment [6] it was 99.7%. In addition, the growth in experiment [7] was 72.6%; in experiment [8], 61.2%; in experiment [9], 58.5%; in [10], 97.5%; in [11], 62.7%; in experiment [12] it was 76.3%. Also, the growth in [13] is 65.9%; in experiment [18], 56.7%; in experiment [15] it was 35.8%; in experiment [16], 86.4%; in experiment [17], 51.2%.

As to `O=C(c1ccc(Cl)cc1)C1[C@H](c2ccc(Cl)cc2)[C@@H](c2ccccc2)NC12C(=O)Nc1ccccc12` (stereo partly drawn), the growth in experiment [1] is 3.54% (active); in experiment [2], 40.1%; in [3], 64%; in experiment [4] it was 71%; in experiment [5], 59.7%; in experiment [6], 102%. The growth in experiment [7] was 44.9%; in [8], 47.7%; in experiment [9], 67.1%; in experiment [10] it was 52.2%; in experiment [11], 40.1%; in [12] it was 96.1%. Further, the growth is 49.1% in experiment [13]; 54% in experiment [18]; 26.1% in [15]; 34.5% in experiment [16]; 30.7% in experiment [17].
